# FH mod: Identification of activators of human fumarate hydratase by quantitative high-throughput screening | Fumarate hydratase, mitochondrial (Homo sapiens), P07954 | FH coupled MDH/diaphorase resazurin fluorescence, 15 min | Potency, µM (series often up to 79.9 µM), without a hit: top-dose activity change, negative = inhibition, most hits filed as inhibitors | 54,000 tested, 0.22% active; also: potency is read from the fitted curve at half-maximal effect; % is scaled to controls: 0 for no effect and ±100 for the full control effect; the screen sought activators but most active calls are inhibition curves; nearly all actives have a fitted effect of over 45% in size
# Target sequence (P07954 whole entry, looked up): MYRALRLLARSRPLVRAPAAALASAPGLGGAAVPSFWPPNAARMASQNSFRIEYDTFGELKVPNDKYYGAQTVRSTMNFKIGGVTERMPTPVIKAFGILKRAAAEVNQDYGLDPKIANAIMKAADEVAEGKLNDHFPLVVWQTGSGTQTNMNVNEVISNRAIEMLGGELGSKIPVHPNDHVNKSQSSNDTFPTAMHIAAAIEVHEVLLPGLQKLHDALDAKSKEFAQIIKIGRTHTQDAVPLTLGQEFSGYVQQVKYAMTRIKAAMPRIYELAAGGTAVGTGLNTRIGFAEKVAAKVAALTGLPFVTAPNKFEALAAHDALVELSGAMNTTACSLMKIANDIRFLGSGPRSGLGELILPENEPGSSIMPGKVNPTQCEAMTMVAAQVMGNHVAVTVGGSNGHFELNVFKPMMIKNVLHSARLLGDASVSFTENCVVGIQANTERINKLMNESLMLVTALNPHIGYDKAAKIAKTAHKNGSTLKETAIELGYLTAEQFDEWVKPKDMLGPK
# NTMT1 inhibitor: inhibitors of human N-terminal methyltransferase NTMT1. NTMT1 MTase-Glo SAH luminescence, purified enzyme. Potency, µM (series often up to 114 µM), for inactives: top-dose activity change, negative = inhibition, most hits filed as inhibitors. 59,000 tested, 2.5% active. AID 1645870;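 also: potency is read from the fitted curve at half-maximal effect; plate controls were DMSO vehicle for no effect and no enzyme for full effect; nearly all actives have a fitted effect of over 65% in size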
# OvCa metastasis: inhibitors of ovarian cancer cell adhesion and invasion in omental model | Potency, µM (top dose mostly 45.8 µM), for the others: at the highest dose activity change, negative = inhibition, usual class: inhibitors | 46,000 tested, 0.1% active | SKOV3ip1-GFP adhesion/invasion on 3D omental model, fluorescence;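 also: potency is read from the fitted curve at half-maximal effect; plate controls were DMSO wells for no effect and tomatine positive control wells for full effect; nearly all actives have a fitted effect of over 65% in size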
#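 A 3D layer of primary human omental fibroblasts, mesothelial cells, fibronectin and collagen I, grown 48 hr, received SKOV3ip1-GFP cells in serum-free medium plus compounds at 0.36-46 umol/L. After 2 hr RT and 16 hr 37 C, fixed adherent GFP cells were counted; normalized to DMSO and tomatine.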
# GPR32 ag: agonists of human resolvin D1 receptor DRV1 (GPR32) | O75388 | CHO-K1 GPR32 beta-arrestin PathHunter luminescence, 90 min; zero percent set by DMSO-only wells | activation, % at 76.9 µM | 48,000 tested, 2.5% active;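 active = activation of at least 60% and not above a set upper limit, about 1 call in 100 departs from these limits; inconclusive = activation of 40% to 60%, or above that upper limit; inactive = activation under 40%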; also: 0% is about no effect
#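 Luminescent readout of beta-Gal complementation quantifies ligand-induced beta-arrestin association with GPR32 in CHO-K1 cells; 90 min compound incubation at 37 °C, detection 1 h at room temperature.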
# DYRK1A inh: inhibitors of human DYRK1A kinase | AID 2705 | Potency, µM (titrated, usually from 76.9 µM), for the others: at the top dose activity change, negative = inhibition, most hits filed as inhibitors | 100 tested, 80% active | shares compounds with NTMT1 inhibitor | recombinant DYRK1A, Kinase-Glo ATP depletion luminescence
# CLK4 KinaseGlo: CLK4 kinase inhibition, SAR round 2; Potency, µM (titrated, usually from 76.9 µM), inactives show top-dose activity, negative = inhibition, actives largely listed as inhibitors; shares compounds with NTMT1 inhibitor; recombinant Clk4, Kinase-Glo ATP luminescence, 4.5 h; 90 tested, 90% active
# NNMT counter: counter-screen for NTMT1 inhibitors: human NNMT inhibition. AID 1645878. Potency, µM (doses to about 57.1 µM), without a hit: top-dose activity, negative = inhibition, actives largely listed as inhibitors. shares compounds with NTMT1 inhibitor. 120 tested, 10% active. NNMT MTase-Glo luminescence, SAH detection
# * = called active by the depositor; i = inactive; ? = inconclusive; nt = no result shown; ! = not confirmed by another sample; [ ] = another dose, or the depositor's remark. An excerpt weighted towards active compounds, which were near 3.9% of everything screened. Unless noted, calls follow the shape of the dose curve; as a rule, active = well fitted curve in the direction sought with a large enough effect; inconclusive = small, poorly fitted or top-dose-only effect, or another doubt; inactive = no such curve, though single readings can be large; an effect the other way counts as inactive or inconclusive.
SMILES,FH mod,NTMT1 inhibitor,OvCa metastasis,GPR32 ag,others
CCC1C(=O)N(C)c2cnc(Nc3ccc(C(=O)NC4CCN(C)CC4)cc3OC)nc2N1C1CCCC1 (configuration not stated),-2%,13µM*,nt,nt,NNMT counter=?
COc1cc(CCc2ccc(OCC=C(C)C)cc2)cc(OC)c1OC,-2%[53.3 µM],-16%[29.8 µM],nt,nt,NNMT counter=-17%[38.3 µM]
N[C@H]1C[C@H]1c1ccc(-c2cccc(O)c2)cc1,0%,-1%[57.5 µM],nt,nt,
COc1cc(N2CCC(N3CCN(C)CC3)CC2)ccc1Nc1ncc(Cl)c(-c2c[nH]c3ccccc23)n1,?,20µM*,nt,nt,NNMT counter=?
Cc1cc(Nc2ncc3cc(-c4c(Cl)cccc4Cl)c(=O)n(C)c3n2)ccc1F,5%,12%[57.5 µM],nt,nt,
OCCCNc1cc(-c2ccnc(Nc3cccc(Cl)c3)n2)ccn1,-14%,4.5µM*,?,nt,NNMT counter=25µM*
CN(C)C(=O)Nc1cc(-c2ccccc2)ccc1N(C)C,-3%,-3%[57.5 µM],nt,nt,NNMT counter=-8%
CCOc1ccccc1NC(=O)c1cc2ccc3cccnc3c2[nH]1,6%,0%,i,1,
CS(=O)(=O)CCNCc1ccc(-c2ccc3ncnc(Nc4ccc(OCc5cccc(F)c5)c(Cl)c4)c3c2)o1,-23%,9%,-25%,9,CLK4 KinaseGlo=-10%
Cn1sc(=O)n(Cc2ccccc2)c1=O,9%,7.9µM*,nt,nt,NNMT counter=1.6µM*
Cc1ccc(NC(=O)Cn2c(=O)ccc3cc(S(=O)(=O)N4CCC(C)CC4)ccc32)cc1C,3%,5%,11%,70*,
Fc1cccc(CNc2ncnc3ccc(-c4cccc(Cl)c4)cc23)c1,nt,-3%,nt,nt,
CCN(Cc1sccc1C)c1ncnc2ccc(-c3ccc4c(c3)OCO4)cc12,nt,?,nt,nt,DYRK1A inh=1.2µM*
COc1ccc(Nc2nc3ccccc3nc2NS(=O)(=O)c2ccc(C)cc2)c(OC)c1,-4%,14%,-9%,-9,
CC(C)CC1NC(=O)C(C(C)c2ccccc2)NC(=O)C(C(C)C)NC(=O)C(C)NC(=O)CCCNC(=O)C(Cc2c[nH]c3ccccc23)NC(=O)C(C)NC1=O (configuration not stated),-1%[20.6 µM],3%[12.6 µM],nt,nt,
O=S(=O)(NCCc1csc(-c2ccc(F)cc2)n1)c1ccc(Cl)cc1,?,2%,2%,64*,
COc1cc(C)c(C(=O)O[C@H]2[C@@H](O)[C@H](n3ccc(=O)[nH]c3=O)O[C@@H]2CO)c(OC)c1,0%[53.3 µM],5%[29.8 µM],nt,nt,
COc1cc(N2CCN(C(C)=O)CC2)ccc1Nc1ncc(Cl)c(Nc2ccc(N3CCN(C(C)=O)CC3)cc2OC)n1,-11%,20µM*,nt,nt,NNMT counter=?
CN(C)CCNc1ncnc2c1cnn2-c1cccc(Cl)c1,-6%,-18%,6%,87*,
CCOCCCNC(=O)c1c[nH]c2ccc(S(=O)(=O)Nc3cccc(Cl)c3C)cc2c1=O,-24%,89µM*,2%,65*,
COc1ccc(NC(=O)c2[nH]c(C)c(C(C)=O)c2C)cc1S(=O)(=O)Nc1ccc(C#N)cc1,nt,7%,nt,nt,
CC(=O)c1ccc(N2CCN(S(=O)(=O)c3ccc4c(c3)C(=O)OC4)CC2)cc1,nt,7%,nt,nt,
CC1=CC(=O)CC(C)(C)C1CO[C@@H]1O[C@H](CO)[C@@H](O)[C@H](O)[C@H]1O (some centres not stated),1%[53.3 µM],-1%[29.8 µM],nt,nt,
COCC(=O)NCC=Cc1ccc2ncnc(Nc3ccc(Oc4ccc(C)nc4)c(C)c3)c2c1,-6%[53.3 µM],?,-2%,nt,
O=C(Nc1ccccc1Br)N[C@@H]1CCN(c2ccc(C(F)(F)F)cn2)C1,-17%[53.3 µM],1%,1%,nt,
SMILES,FH mod,NTMT1 inhibitor,OvCa metastasis,GPR32 ag,others
CC[C@H](c1ccc(O)cc1)[C@@H](CC)c1ccc(O)cc1,-27%[53.3 µM],11µM*,nt,9,
CCOc1ccc(CCNC(=O)c2ccc(C3(C(F)(F)F)N=N3)cc2)cc1OCC,nt,1%,nt,nt,
Cc1[nH]c(/C=C2\C(=O)Nc3ccc(F)cc32)c(C)c1C(=O)NC[C@H](O)CN1CCOCC1,-1%,?,nt,nt,
COc1ccc(NC(=O)CN(C)S(=O)(=O)c2ccc3[nH]c4c(c3c2)CCCC4)cc1OC,-19%,-27%,i,4,
CCOc1ccc(-c2cc(CCCC(=O)NCCc3ccc(OC)c(OC)c3)no2)cc1,-14%,?,i,20,
O=C(CNS(=O)(=O)c1cccs1)N1CCN(c2cccc(C(F)(F)F)c2)CC1,-9%,-4%,i,9,
CC1(C)CC[C@]2(C(=O)O)CC[C@]3(C)C(=CCC4[C@@]5(C)CC[C@H](O[C@@H]6O[C@H](C(=O)O)[C@@H](O)[C@H](O)[C@H]6O)C(C)(CO)C5CC[C@]43C)C2C1 (some centres not stated),10%[20.6 µM],12%[12.6 µM],nt,nt,
O=C(O)c1cc(N(Cc2ccc(C3CCCCC3)cc2)C(=O)c2ccc(Oc3ccccc3)cc2)ccc1O,?,32µM*,nt,nt,NNMT counter=-19%
Cc1occc1-c1ccc2ncnc(NCc3ncc[nH]3)c2c1,nt,-12%,nt,nt,DYRK1A inh=2.3µM*
Cc1ccc(CNc2ncnc3ccc(-c4ccoc4C)cc23)o1,nt,?,nt,nt,DYRK1A inh=4.6µM*
CCC(C)N(C)C(=O)Cn1nc(-c2ccc(C)cc2)ccc1=O (configuration not stated),nt,7%,nt,nt,

# Screening results from PubChem BioAssay.
